# Experimental data from the supplement of paper PMC12067093, “Discovery and optimisation of a covalent ligand for TRIM25 and its application to targeted protein ubiquitination” (Chemical Science, 2025).
# About 21,000 targets were measured; listed, in parts, are those with the largest changes and a random draw of the rest.
# Compound: CC1Cc2ccccc2N1C(=O)C1CCCN(C1)C(=O)CCl (mixture of isomers) [TRIM25 ligand 11 (diastereomer mixture)]
# Test: probe-labelled cysteine peptide fold change vs DMSO (competition) (log2 fold change); higher = less target engagement (more negative = stronger competition)
# Conditions: 50 µM; THP-1; incubation time: 4 h
# 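Also: competitive chemoproteomic profiling in live THP-1 cells with an iodoacetamide desthiobiotin (IA-DTB) probe, comparing probe-labelled peptide intensities in compound-treated cells against DMSO-treated controls.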
# UniProt O43583, sequence (O43583 whole entry, looked up): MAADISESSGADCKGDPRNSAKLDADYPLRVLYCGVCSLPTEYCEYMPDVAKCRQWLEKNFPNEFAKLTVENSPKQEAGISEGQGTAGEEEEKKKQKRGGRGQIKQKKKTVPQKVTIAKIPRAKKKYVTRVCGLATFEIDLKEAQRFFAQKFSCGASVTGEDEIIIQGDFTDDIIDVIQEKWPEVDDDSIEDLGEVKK
# UniProt O75064, sequence (O75064 whole entry, looked up): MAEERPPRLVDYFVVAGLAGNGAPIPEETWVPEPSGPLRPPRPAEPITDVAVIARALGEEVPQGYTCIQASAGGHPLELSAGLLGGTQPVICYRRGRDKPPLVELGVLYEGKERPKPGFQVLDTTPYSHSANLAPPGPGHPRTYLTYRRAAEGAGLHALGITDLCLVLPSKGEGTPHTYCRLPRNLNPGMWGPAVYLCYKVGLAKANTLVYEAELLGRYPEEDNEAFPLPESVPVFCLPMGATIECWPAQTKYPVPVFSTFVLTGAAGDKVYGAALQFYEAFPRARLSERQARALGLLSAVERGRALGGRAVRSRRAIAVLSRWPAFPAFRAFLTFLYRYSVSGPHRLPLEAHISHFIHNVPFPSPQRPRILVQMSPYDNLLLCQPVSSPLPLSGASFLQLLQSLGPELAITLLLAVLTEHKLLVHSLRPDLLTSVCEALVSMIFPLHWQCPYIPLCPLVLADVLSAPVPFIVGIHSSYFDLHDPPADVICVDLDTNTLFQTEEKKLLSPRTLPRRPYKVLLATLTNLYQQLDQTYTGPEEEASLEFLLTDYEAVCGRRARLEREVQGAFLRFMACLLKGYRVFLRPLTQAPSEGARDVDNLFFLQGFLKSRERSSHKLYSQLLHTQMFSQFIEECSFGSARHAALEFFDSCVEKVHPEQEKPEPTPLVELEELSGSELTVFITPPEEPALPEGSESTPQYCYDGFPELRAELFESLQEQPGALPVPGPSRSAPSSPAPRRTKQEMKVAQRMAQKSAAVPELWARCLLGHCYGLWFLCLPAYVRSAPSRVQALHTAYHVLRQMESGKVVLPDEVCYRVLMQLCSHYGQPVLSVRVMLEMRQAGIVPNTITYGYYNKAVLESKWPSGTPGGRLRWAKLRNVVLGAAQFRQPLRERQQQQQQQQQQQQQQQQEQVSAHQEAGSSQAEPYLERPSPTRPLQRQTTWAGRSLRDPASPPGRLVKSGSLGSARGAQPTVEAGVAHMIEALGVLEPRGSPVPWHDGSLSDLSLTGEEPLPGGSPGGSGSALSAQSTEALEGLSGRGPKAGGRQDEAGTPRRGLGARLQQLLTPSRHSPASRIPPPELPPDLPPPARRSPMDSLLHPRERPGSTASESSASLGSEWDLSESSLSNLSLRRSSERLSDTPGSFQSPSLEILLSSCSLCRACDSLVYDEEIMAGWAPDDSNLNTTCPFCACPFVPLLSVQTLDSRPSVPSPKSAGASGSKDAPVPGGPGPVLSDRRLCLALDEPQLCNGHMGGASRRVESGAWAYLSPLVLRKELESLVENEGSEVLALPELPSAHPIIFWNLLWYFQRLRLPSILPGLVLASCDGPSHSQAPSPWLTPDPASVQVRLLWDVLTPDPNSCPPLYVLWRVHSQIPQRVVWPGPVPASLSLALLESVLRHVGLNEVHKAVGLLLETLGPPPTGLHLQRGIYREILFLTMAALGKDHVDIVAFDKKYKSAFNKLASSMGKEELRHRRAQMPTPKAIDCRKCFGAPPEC
# UniProt Q15398, sequence (Q15398 whole entry, looked up): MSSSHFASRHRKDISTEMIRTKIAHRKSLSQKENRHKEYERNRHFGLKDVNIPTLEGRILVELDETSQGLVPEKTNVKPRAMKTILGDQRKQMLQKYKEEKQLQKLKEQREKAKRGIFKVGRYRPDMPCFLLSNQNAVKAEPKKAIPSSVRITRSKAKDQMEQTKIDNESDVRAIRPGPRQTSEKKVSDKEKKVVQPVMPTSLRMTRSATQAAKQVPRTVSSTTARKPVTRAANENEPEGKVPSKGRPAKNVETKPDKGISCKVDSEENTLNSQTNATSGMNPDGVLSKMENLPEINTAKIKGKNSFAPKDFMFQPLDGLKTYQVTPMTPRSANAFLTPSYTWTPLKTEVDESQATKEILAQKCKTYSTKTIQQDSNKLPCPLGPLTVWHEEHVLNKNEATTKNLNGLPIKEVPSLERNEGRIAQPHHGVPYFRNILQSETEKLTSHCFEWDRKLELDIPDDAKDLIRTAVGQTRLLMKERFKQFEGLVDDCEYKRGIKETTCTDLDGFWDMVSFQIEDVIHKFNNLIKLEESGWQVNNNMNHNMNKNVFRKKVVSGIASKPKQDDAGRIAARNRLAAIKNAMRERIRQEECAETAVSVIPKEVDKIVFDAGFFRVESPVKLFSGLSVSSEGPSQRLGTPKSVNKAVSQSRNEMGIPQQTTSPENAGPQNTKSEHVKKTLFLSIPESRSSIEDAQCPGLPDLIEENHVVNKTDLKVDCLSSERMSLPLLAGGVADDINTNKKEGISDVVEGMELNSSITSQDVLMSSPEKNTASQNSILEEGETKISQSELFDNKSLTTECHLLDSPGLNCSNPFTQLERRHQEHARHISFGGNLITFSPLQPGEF
# UniProt Q96SD1, sequence (Q96SD1 whole entry, looked up): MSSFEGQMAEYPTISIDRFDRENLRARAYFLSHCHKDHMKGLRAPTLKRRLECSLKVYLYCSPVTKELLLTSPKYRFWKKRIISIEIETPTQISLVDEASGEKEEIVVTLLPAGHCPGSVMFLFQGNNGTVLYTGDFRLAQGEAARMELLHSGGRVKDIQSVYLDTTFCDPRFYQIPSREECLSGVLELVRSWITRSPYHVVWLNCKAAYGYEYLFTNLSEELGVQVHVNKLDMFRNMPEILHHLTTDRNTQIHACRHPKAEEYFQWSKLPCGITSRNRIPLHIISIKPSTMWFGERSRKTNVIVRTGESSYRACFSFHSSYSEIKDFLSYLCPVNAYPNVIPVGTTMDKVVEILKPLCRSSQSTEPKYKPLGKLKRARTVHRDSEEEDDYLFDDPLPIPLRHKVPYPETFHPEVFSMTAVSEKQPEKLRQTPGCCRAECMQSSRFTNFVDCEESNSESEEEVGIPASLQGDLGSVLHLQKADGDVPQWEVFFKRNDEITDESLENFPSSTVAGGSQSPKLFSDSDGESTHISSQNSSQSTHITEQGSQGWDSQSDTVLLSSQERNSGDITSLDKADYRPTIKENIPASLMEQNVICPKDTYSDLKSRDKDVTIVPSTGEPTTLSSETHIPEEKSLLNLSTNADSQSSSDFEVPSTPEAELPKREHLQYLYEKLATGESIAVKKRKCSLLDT
# UniProt Q9NPI6, sequence (Q9NPI6 whole entry): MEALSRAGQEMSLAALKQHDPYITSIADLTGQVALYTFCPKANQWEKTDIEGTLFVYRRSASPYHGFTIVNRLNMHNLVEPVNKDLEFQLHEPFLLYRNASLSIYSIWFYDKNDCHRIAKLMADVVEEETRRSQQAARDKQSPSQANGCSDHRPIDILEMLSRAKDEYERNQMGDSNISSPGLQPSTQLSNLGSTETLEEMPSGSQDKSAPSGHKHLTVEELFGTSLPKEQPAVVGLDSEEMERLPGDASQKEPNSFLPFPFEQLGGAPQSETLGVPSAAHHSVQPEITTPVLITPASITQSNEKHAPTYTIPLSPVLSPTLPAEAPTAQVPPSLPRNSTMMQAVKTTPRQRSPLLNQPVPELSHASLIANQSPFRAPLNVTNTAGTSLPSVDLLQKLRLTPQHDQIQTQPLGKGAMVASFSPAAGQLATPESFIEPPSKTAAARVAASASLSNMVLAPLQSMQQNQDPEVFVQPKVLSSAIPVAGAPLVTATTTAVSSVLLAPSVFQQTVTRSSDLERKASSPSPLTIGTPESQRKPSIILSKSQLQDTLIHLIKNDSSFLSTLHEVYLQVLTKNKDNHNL
# UniProt Q5QP82, sequence (Q5QP82 whole entry, looked up): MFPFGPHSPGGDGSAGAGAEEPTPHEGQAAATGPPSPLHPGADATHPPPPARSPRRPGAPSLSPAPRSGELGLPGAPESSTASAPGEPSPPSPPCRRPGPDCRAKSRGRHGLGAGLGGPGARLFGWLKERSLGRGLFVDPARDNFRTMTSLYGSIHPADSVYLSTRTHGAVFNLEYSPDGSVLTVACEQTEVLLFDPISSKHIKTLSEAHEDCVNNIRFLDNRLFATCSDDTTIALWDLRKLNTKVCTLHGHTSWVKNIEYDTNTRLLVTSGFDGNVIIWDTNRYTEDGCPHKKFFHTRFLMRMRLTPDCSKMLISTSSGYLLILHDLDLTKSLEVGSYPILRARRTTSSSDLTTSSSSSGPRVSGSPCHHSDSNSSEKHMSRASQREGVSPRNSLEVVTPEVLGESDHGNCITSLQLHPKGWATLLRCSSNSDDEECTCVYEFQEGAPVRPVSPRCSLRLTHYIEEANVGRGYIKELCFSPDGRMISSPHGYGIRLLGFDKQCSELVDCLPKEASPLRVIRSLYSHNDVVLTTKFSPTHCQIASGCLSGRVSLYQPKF
# UniProt Q9UJU6, sequence (Q9UJU6 whole entry, looked up): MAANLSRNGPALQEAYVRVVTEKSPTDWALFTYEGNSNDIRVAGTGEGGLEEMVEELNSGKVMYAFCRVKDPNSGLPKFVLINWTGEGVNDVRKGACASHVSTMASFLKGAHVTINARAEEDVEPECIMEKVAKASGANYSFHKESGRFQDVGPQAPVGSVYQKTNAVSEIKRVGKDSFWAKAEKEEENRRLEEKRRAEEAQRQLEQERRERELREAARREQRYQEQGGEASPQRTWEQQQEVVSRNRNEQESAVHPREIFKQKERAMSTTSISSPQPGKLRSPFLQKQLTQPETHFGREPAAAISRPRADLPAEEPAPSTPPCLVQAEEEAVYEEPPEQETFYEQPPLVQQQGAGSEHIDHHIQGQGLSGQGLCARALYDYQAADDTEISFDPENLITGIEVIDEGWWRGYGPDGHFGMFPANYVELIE
# UniProt P60981, sequence (P60981 whole entry, looked up): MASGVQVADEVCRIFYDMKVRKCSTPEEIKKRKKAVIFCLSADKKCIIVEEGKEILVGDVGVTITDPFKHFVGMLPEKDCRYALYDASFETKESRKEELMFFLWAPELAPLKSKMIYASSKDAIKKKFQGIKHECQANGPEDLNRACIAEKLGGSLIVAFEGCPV
row,Target,probe-labelled cysteine peptide fold change
1,CTSB_P07858_93_EQWPQCPTIK (UniProt P07858),-0.172
2,DDX17_Q92841_166+199_GGDVCPKPVFAFHHANFPQYVMDVLMDQHFTEPTPIQCQGFPLALSGR (UniProt Q92841),-0.604
3,DHX30_Q7L2E3_286_LSTLTLLWPCPMTFVAK (UniProt Q7L2E3),-0.944
4,DBNL_Q9UJU6_97_KGACASHVSTMASFLK (UniProt Q9UJU6),-0.568
5,DLGAP5_Q15398_129_YRPDMPCFLLSNQNAVK (UniProt Q15398),-0.594
6,DCP2_Q8IU60_391_KLQDNFETDAVYDLPSSSEDQLLEHAEGQPVACNGHCK (UniProt Q8IU60),-0.464
7,DDX28_Q9NUL7_360_LHCIMPHVK (UniProt Q9NUL7),0.0889
8,CUL4B_Q13620_297_CWQNHCR (UniProt Q13620),0.295
9,DOK3_Q7L591_493_KGPAPCDRP (UniProt Q7L591),0.0304
10,DSTN_P60981_39_AVIFCLSADK (UniProt P60981),-0.00534
11,DCP1A_Q9NPI6_39_QHDPYITSIADLTGQVALYTFCPK (UniProt Q9NPI6),0.205
12,DENR_O43583_44_VLYCGVCSLPTEYCEYMPDVAK (UniProt O43583),-0.0802
13,CSTF2_P33240_62_GYGFCEYQDQETALSAMR (UniProt P33240),-0.471
14,DCLRE1C_Q96SD1_34_AYFLSHCHK (UniProt Q96SD1),-0.0702
15,DCAF10_Q5QP82_412_NSLEVVTPEVLGESDHGNCITSLQLHPK (UniProt Q5QP82),-0.291
16,DDB2_Q92466_322_VYSASQWDCPLGLIPHPHR (UniProt Q92466),-0.0149
17,CTNNA2_P26232_792_IALYCHQLNICSK (UniProt P26232),0.118
18,DYNC1H1_Q14204_4644_GVAVLCTE (UniProt Q14204),0.0643
19,DOK3_Q7L591_323_LPELTRPQPCPLPR (UniProt Q7L591),-0.185
20,CTNNA1_P35221_772_TIADHCPDSACK (UniProt P35221),-0.0902
21,CSMD2_Q7Z408-3_2_CDAHLR (UniProt Q7Z408),-0.972
22,DENND4B_O75064_180_GEGTPHTYCR (UniProt O75064),0.131
23,CRYZL1_O95825_177_VISTACSLEDK (UniProt O95825),0.107
24,DIP2B_Q9P265_1282_TCVVVAEERPR<|>DIP2C_Q9Y2E4_1263_TCVVVAEERPR (UniProt Q9Y2E4+Q9P265),0.197
25,DIAPH1_O60610_1227_AGCAVTSLLASELTK (UniProt O60610),-0.221
